# According to PubChem BioAssay AID588664 (The Scripps Research Institute Molecular Screening Center, 2011):
# In all, about 360,000 compounds went through this assay and about 1,400 (0.39%) were called active. For the sample, actives were picked, then their nearest neighbours and some compounds at random. Unmarked numbers belong to inactive results. Rule as the data show it: active = inhibition above about 5% (passing the limit was not always enough); inactive = the rest.
# Target: Tyrosine-protein kinase ABL1 (Homo sapiens) + Ras and Rab interactor 1 (Homo sapiens) (UniProt P00519+Q13671)
# Sequence (P00519 whole entry, looked up): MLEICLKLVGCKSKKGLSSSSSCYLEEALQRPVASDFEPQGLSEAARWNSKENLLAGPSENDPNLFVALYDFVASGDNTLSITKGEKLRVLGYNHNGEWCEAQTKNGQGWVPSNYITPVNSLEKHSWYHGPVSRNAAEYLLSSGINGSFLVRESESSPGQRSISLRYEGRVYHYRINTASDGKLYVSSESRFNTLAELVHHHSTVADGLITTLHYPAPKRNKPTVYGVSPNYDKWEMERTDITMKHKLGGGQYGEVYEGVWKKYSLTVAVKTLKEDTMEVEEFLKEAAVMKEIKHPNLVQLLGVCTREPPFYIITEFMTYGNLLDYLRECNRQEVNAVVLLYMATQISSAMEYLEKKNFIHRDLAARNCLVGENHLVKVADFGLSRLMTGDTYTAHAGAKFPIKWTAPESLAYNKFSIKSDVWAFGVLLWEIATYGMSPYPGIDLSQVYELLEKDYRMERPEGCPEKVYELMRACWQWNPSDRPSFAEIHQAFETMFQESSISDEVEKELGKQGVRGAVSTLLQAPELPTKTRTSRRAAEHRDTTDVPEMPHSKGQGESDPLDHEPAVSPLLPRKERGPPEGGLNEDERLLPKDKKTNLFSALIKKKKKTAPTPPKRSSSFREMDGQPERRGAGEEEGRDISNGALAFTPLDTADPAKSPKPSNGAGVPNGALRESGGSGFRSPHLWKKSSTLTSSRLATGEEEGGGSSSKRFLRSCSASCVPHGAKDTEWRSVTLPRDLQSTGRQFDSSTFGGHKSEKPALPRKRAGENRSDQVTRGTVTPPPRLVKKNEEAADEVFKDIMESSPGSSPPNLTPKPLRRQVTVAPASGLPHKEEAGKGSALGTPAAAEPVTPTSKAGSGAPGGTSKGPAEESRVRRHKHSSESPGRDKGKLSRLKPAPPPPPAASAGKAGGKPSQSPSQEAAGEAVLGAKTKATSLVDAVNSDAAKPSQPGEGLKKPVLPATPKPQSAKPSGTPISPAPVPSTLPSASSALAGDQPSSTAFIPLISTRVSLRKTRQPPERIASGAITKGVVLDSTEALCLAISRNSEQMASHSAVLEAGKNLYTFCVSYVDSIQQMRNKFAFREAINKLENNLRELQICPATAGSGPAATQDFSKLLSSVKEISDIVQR
# Sequence (Q13671 whole entry, looked up): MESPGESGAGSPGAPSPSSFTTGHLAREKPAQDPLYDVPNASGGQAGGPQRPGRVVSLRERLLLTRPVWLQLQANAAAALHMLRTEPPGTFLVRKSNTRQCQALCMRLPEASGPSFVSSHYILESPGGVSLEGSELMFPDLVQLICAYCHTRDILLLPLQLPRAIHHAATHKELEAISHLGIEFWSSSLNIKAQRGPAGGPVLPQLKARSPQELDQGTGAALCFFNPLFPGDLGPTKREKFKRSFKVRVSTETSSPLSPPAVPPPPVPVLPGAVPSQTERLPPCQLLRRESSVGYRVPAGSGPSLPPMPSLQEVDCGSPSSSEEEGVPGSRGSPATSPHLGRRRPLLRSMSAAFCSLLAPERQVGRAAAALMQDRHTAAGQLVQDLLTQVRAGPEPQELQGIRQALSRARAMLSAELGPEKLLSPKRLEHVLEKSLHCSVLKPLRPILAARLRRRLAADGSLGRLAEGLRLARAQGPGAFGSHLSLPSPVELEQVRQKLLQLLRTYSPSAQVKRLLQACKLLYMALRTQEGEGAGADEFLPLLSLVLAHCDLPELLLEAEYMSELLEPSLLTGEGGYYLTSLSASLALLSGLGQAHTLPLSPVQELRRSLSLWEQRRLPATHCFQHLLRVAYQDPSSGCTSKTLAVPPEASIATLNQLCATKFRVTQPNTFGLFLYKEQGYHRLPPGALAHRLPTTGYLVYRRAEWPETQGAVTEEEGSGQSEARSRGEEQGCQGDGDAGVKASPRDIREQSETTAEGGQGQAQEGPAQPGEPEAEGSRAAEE
# Assay: inhibitors of Rin1-Abl protein binding, primary screen, biochemical, TR-FRET (AID 588664)
# Conditions: at 7.35 µM, active compounds read high
row,Structure (SMILES),inhibition
1,CCCn1c(N)c(C(=O)CSc2nnc(Cc3cccs3)n2C2CC2)c(=O)[nH]c1=O,2.22%
2,CC(C)Cn1c(N2CCN(C(=O)/C=C/c3ccccc3)CC2)nc2ccccc21,0.97%
3,O=C(Oc1c(-c2ccco2)oc2ccccc2c1=O)c1cccnc1,0.23%
4,COc1ccc(-c2cc(C(F)(F)F)n3nc(C(=O)N4CCOCC4)c(Cl)c3n2)cc1,0.58%
5,CN(C(=O)c1cccc(NC(=O)Cc2ccc(NC(=O)C3CCN(C(=O)C4CCCCC4)CC3)cc2)c1)C1CCC1,0.86%
6,Cc1cccc(C)c1NC(=O)CSc1nnc(-c2ccccc2)n1Cc1ccc2c(c1)OCO2,8.78%
7,CNC(=S)NNC(=O)c1ccc(N(C)C)cc1,0.47%
8,CCN1CCN(c2cc3nc(C)n(Cc4ccccc4)c(=O)c3cc2NC(=O)c2ccccc2F)CC1,-0.45%
9,Cc1nn(-c2ncc(C(F)(F)F)cc2Cl)c(=O)n1-c1ccccc1,7.67% (active)
10,O=C(NC(=S)Nc1ccc(S(=O)(=O)Nc2ncccn2)cc1)c1cccc(Br)c1,-0.5%
11,CCOC(=O)C1CCCN(C(=O)c2ccc(C)c(S(=O)(=O)N3CCCCC3)c2)C1 (stereo unspecified),2.16%
12,Cc1ccccc1N1CCN(CC(=O)NCc2ccc(Cl)cc2)CC1,1.14%
13,Cc1cc(C)c(C(N)=O)c(Cl)n1,-1.52%
14,CC(C)(C)NC(=O)NC(=O)COC(=O)Cn1c(C(F)(F)F)nc2ccccc21,2.76%
15,Cc1ccccc1-c1nnc(SCC(=O)NCc2ccc3c(c2)OCO3)n1C,0.29%
16,CCc1ccc(CNC(=O)C2CCCN(c3nc4ccccc4o3)C2)cc1 (stereo unspecified),1.27%
17,Fc1cccc(Cl)c1COc1ccc(-c2nnco2)cc1,0.01%
18,C=CCn1c(SCC(=O)c2c(N)n(C)c(=O)n(C)c2=O)nc2sc(CC)cc2c1=O,-0.41%
19,CC(OC(=O)c1ccccc1NCCO)C(=O)Nc1ccnn1C(C)C (stereo unspecified),44.6% (active)
20,O=C(CSc1nc(C2CC2)nc2ccccc12)Nc1cccc(O)c1,-0.76%
21,O=C(Nc1ccc(OC(F)(F)F)cc1)c1ccc2c(c1)no[n+]2[O-],6.4% (active)
22,CCOC(=O)N1CCN(Cc2oc(CO)cc(=O)c2O)CC1,1.56%
23,CCOc1ccc(S(=O)(=O)N2CCCCC2)cc1NC(=O)CN1CCCC1c1cccs1 (stereo unspecified),8.67% (active)

row,Structure (SMILES),inhibition
1,O=C1CC(Cc2ccccc2)C(=O)N1c1ccc(Cl)cn1 (stereo unspecified),-3.26%
2,Cc1noc(C)c1COC(=O)c1cc2ccccc2cc1O,1.08%
3,CCc1cc2c(NC(Cc3ccccc3)C(=O)O)ncnc2s1 (stereo unspecified),-0.92%
4,Cc1cccc(C)c1NC(=O)CSc1nc2c([nH]1)c(=O)n(C)c(=O)n2C,0.29%
5,COc1ccc(NC(=O)C(C)N2c3cccc4cccc(c34)S2(=O)=O)c(OC)c1 (stereo unspecified),0.54%
6,CNS(=O)(=O)c1ccc(NC(=O)Nc2ccc3c(c2)OCO3)cc1,-0.38%
7,CC(NS(=O)(=O)c1ccc(OCC(=O)N2CCCC2)cc1)c1ccccc1 (stereo unspecified),1.07%
8,Cc1cccc(N)c1SC1CCCCC1O (stereo unspecified),-2.16%
9,CCOC(=O)N1CCC(c2cc(=O)n(-c3ccccc3)[nH]2)CC1,11.4% (active)
10,C[C@H](NC(=O)[C@@H]1Cc2ccccc2CN1C(=O)OC(C)(C)C)C(=O)NC1CCCC1,-1%
11,CCOC(=O)C(CCOc1cccc(CC)c1)C(=O)OCC,0.47%
12,COc1ccc(N(CC(=O)NC2CCCCC2)S(=O)(=O)c2c(C)[nH]c(=O)[nH]c2=O)cc1,0.98%
13,O=C(Nc1nn(Cc2ccccc2F)cc1Br)c1cccs1,-1.24%
14,Oc1c(C(c2ccccn2)N2CCOCC2)ccc2cccnc12 (stereo unspecified),27% (active)
15,Cc1ccc(C)c(NC(=O)CN(C)C(=O)COc2ccc3ccccc3c2)c1,0.05%
16,O=C(c1cn(-c2ccccc2)nc1-c1cc2ccccc2oc1=O)N1CCOCC1,8.23% (active)
17,O=C(CC1SCCNC1=O)Nc1ccc(Cl)cc1 (stereo unspecified),11.9% (active)
18,O=C(CCNC(=O)c1ccc([N+](=O)[O-])cc1)NC1CCCCC1,-2.29%
19,COc1cccc(N2C(=O)C3CCCN3C2c2ccc(F)cc2)c1 (stereo unspecified),1.17%
20,C=C(Br)Cn1c(CCCC)nc2ccccc21,-1.26%
21,NS(=O)(=O)c1ccc(CCNC(=S)Nc2ccc(S(N)(=O)=O)cc2)cc1,-1.51%
22,NC(=O)C[C@@H]1NC(=O)CNC(=O)c2cc([N+](=O)[O-])cc(I)c2NCCC(C(N)=O)NC1=O (stereo partly specified),-0.35%
23,CCc1ccccc1NC(=S)N(CCN1CCCCCC1)Cc1ccco1,-2.14%

row,Structure (SMILES),inhibition
1,CC(C)CCC(=O)Nc1cc(S(=O)(=O)N2CCOCC2)ccc1N1CCCC1,-1.79%
2,CCN(Cc1ccccc1)C(=O)CCS(=O)(=O)c1ccc2c(c1)oc(=O)n2C,-4.23%
3,COc1cc(C(=O)N/C(=C\c2cn(C)c3ccccc23)C(=O)N2CCOCC2)cc(OC)c1OC,3.65%
4,CCc1ccc(CN(C)C(C)C(=O)Nc2ccc(S(=O)(=O)N3CCCC3)cc2)cc1 (stereo unspecified),12.4% (active)
5,CN(CC(=O)Nc1ccc(F)cc1)CC(=O)Nc1ccc(Cl)c(S(=O)(=O)N2CCOCC2)c1,5.07% (active)
6,OCC[C@H]1C[C@@H](O)[C@H](O)[C@@]2(OCCc3ccccc32)O1,1.02%
7,CC(=O)Nc1ccc(NC(=O)CN2C(=O)COc3ccc(S(=O)(=O)N4CCCCC4)cc32)cc1,2.56%
8,O=C(O)CC1S/C(=N\N=C/c2ccccc2O)N(c2ccc(O)cc2)C1=O (stereo unspecified),1.65%
9,CCc1ccc(C(=O)NNC(=O)C2CCN(c3ncnc4sc(C)c(C)c34)CC2)cc1,-0.76%
10,CC(OC(=O)c1ccc(NC(=O)CC#N)cc1)C(=O)Nc1ccc(S(=O)(=O)N2CCCC2)cc1 (stereo unspecified),2.43%
11,CCc1cc2c(NC3CCCC3)ncnc2s1,-2.86%
12,CC(=O)NC(c1cccs1)c1cc(Br)c2cccnc2c1O (stereo unspecified),14.8% (active)
13,Oc1cccc2cc(-c3ccncc3)cnc12,13.3% (active)
14,CN(C)C=NC(=O)c1cccn1-c1ncc(C(F)(F)F)cc1Cl,1.65%
15,C=CCN1C(=O)c2ccc(C(=O)N3CCC(C(=O)OCC)CC3)cc2C1=O,2.75%
16,Cc1cccc(OCc2nnc(SCc3nc4cc(C(F)(F)F)ccc4c(=O)[nH]3)o2)c1,4.23%
17,CC(C)(C)c1ccc(Cn2nnc3c(=O)[nH]c(C4CCCN(C(=O)c5ccco5)C4)nc32)cc1 (stereo unspecified),0.48%
18,CCOc1ccc(S(=O)(=O)N2CCC(C(=O)OCc3ccc(OC)cc3)CC2)cc1,3.73%
19,Cc1ccc(S(=O)(=O)CCC(=O)OCC(=O)N(C)C2CCS(=O)(=O)C2)cc1 (stereo unspecified),6.74%
20,CCOC(=O)N1CCN(C(=O)c2cn(C)c3ccc(S(=O)(=O)N(CC)CC)cc3c2=O)CC1,-0.08%
21,O=c1[nH]nc(Cc2ccccn2)c2ccccc12,1.04%
22,C=CCn1cc(C(=O)NCc2ccc(Cl)cc2)c(=O)c2cc(S(=O)(=O)N(CC)CC)ccc21,6.23% (active)
23,CSc1ncnc2c1ncn2CCCNCc1ccco1,-1.36%

row,Structure (SMILES),inhibition
1,Cc1cc2ccccc2n1CCNC(=O)COc1ccc2ccccc2c1,7.69% (active)
2,O=c1c2ccccc2ccc2ccc(P(=O)(O)O)cc12,0.55%
3,O=C(NCCc1ccc(C(F)(F)F)cc1)c1ccc2c(c1)OCO2,-1%
4,CN(CC(=O)NCCc1ccc(S(N)(=O)=O)cc1)CC(=O)Nc1ccc(Cl)cc1,2.85%
5,C=CCNC(=O)c1ccccc1NC(=O)c1ccc(Cl)c(S(=O)(=O)Nc2cccc(C)c2C)c1,3.96%
6,CC(=O)c1cccc(NC(=O)C2CCN(C(=O)c3ccccc3Cl)CC2)c1,-0.65%
7,COc1ccc(NC(=O)CSc2nnc(-c3ccccc3F)n2C2CC2)cc1S(N)(=O)=O,-3.31%
8,CCOC(=O)N1CCN(C(=O)C2CCN(c3ncnc4c3sc3cccc(F)c34)CC2)CC1,18.2% (active)
9,C[C@@H]1CN([C@@H](C)CO)C(=O)CCCn2nncc2CO[C@H]1CN(C)C(=O)Nc1ccc(C(F)(F)F)cc1,-1.77%
10,COCCNc1ncnc2c1ncn2[C@H]1CN(Cc2ccc(OC)cc2)C[C@@H](CO)O1,-1.27%
11,CCc1nnc(NC(=O)CSc2nc3ccccc3c(=O)n2CCCOC)s1,2.09%
12,C#CCOCCOCCOCCNc1nc(N2CCN(C(=O)C(Cc3ccc(O)cc3)n3cc(C(N)CC(C)C)nn3)CC2)nc(N2CCN(C(=O)C(Cc3ccc(O)cc3)n3cc(C(N)C(C)CC)nn3)CC2)n1 (stereo unspecified),14.3% (active)
13,CCOC(=O)CN1CCC(c2ccccc2)CC1,1.17%
14,O=C(C=CC(=O)Nc1ccc(F)cc1F)Nc1ccc(F)cc1F,-1.65%
15,C=CCN(C(=O)Cn1ncc2c1-c1cc(C)ccc1OC2)c1ccccc1,2.13%
16,C#CCOCCOCCOCCNc1nc(N2CCN(C(=O)[C@H](Cc3ccc(O)cc3)n3cc(C(N)CC(C)C)nn3)CC2)nc(N2CCN(C(=O)[C@H](CCC(=O)O)n3cc(C(N)[C@H](C)CC)nn3)CC2)n1 (stereo partly specified),2.63%
17,CSc1ncnc2c1ncn2CCCNCC1CCCCC1,-2.89%
18,O=C(O)c1cccc2c1C(=O)N(C1CCCC1)C2,-1.46%
19,COc1cc2c(cc1O)C(SC)=NC(C)(C)C2,2.88%
20,Oc1c(CN2CCN(c3ccc(F)cc3)CC2)cc(Cl)c2cccnc12,5.47% (active)
21,Cn1nc([N+](=O)[O-])nc1Sc1ccc(C(C)(C)C)cc1,-6.46%
22,CSc1ccc(/C=C/C(=O)NC23CC4CC(CC(C4)C2)C3)cc1,-0.46%
